# Only some compounds are listed: those with a hit (about 1.7% of all), similar ones and a draw of the others.
# ARNT TACC3 PPI – disruptors of ARNT/TACC3 protein interaction, primary screen, biochemical, AlphaScreen, single concentration; 390,000 compounds, 0.66% hits; inhibition, % at 9.99 µM; AlphaScreen His-ARNT PAS-B/GST-TACC3 binding, luminescence; TACC3 fragment carries E629A point mutation;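 active = mean inhibition of replicates at least 50% and at least half of replicates each reaching 50%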;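 also: 0% = complete ARNT plus TACC3 wells and 100% = ARNT alone without TACC3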
# aDG glyco up – activators of alpha-DG glycosylation, primary screen, uHTS, Pro5-aDG cells, AlphaScreen; activation, % at 10 µM; alpha-DG glycosylation AlphaScreen (IIH6); 0% Pro5, 100% B10-LARGE cell signal; 360,000 compounds, 0.22% hits; AID 624168, 2012;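 active = activation of at least 8% versus controls, or a plate z-score of at least 8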;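 also: Pro5 are CHO cells carrying HIG-tagged alpha-DG that lacks glycosylation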
# Vif imaging – HIV Vif self-association inhibitors, primary screen, imaging, HEK293T, single point. HEK293T cells, Vif self-association by quenched fluorescence, 24 h. inhibition, % at 7.49 µM. 340,000 compounds, 0.35% hits. AID 602346, 2012; in the data active = inhibition above about 50%, passing the limit was not always enough
# Glyco luc inh – increase of ERlucT glycosylation luciferase signal, primary screen, N-linked glycosylation inhibitor project, D54 ERlucT cells, luminescence, set 2. AID 588692, 2011. D54 ERlucT glycosylation luciferase reporter, 24 h; percent of 100 nM tunicamycin response. 360,000 compounds, 0.23% hits. reporter increase, % at 12.5 µM;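 active = mean luciferase reporter signal, scaled so untreated is 0 and the glycosylation-blocking control 100, at or above a set limit in every replicate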;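 also: luciferase carries N-glycosylation sites so blocking glycosylation raises the light; 0% = median of neutral control wells and 100% = median of 100 nM tunicamycin wells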
# Cardio protect – cardioprotection against H2O2-induced cell death, primary screen, uHTS, H9c2 cells, ATPLite luminescence | H9c2 cardiomyocytes, H2O2 injury protection, 2 h | protection from H2O2 cell death, % at 20 µM | 360,000 compounds, 0.63% hits | AID 588492, 2011;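 active = compounds giving at least 50% protection of heart cells from peroxide-induced death in the single-dose screen, raw or plate-pattern-corrected value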;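 also: 0% = DMSO wells with peroxide and 100% = DMSO wells without peroxide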
# Active calls of the source: *; u = inconclusive; x = no result shown; ! = not active in a repeat.
SMILES,ARNT TACC3 PPI,aDG glyco up,Vif imaging,Glyco luc inh,Cardio protect
Nc1nc(NC(=O)/C=C\C(=O)O)nn1-c1ccccc1,74*,0,-1,2,-1
COCCCNc1nc(=S)[nH]c2cc(OC)c(OC)cc12,64*,1,x,0,15
NC(=O)c1nsc(C(=O)N(c2ccccc2F)C(C(=O)NCc2ccc(F)cc2)c2ccc(O)cc2)c1N (stereo not given),-10,0,-4,-5,52*
O=C(COC(=O)Cc1n[nH]c(=O)c2ccccc12)Nc1c(Cl)cccc1C(F)(F)F,x,0,15,2,25
COc1cccc(/C=N/NC(=O)CCn2nnc3ccccc32)c1,9,0,19,-1,2
C[C@@H]1CCCCO[C@H](CN(C)C)[C@H](C)CN([C@H](C)CO)C(=O)c2cc(NC(=O)c3ccccc3)ccc2O1,6,x,x,x,x
O=C(Nc1cccc(N=Cc2cc(Cl)cc(Br)c2O)c1)c1ccco1,-4,0,-1,2,50*
COc1cc2nc(NC(=O)c3ccccc3)sc(=O)c2cc1OC,-13,0,0,41*,28
CCC1(C)Cc2c(C#N)c(SC)nc(N3CCOCC3)c2CO1 (stereo not given),x,0,53*,-2,-2
CCS(=O)(=O)Nc1ccc2c(c1)C(=O)N(C)[C@H]1CC[C@H](CC(=O)N3CCCCC3)O[C@@H]1CO2,-7,x,x,x,x
Cc1ccc(NC(=O)CSc2ccc(-c3ccccn3)nn2)cc1,30,0,-9,-4,54*
O=C(COC(=O)c1cccc2c1C(=O)c1ccccc1C2=O)NC1CCCCC1,-1,2,-24,4,58*
C[C@H]1CN([C@@H](C)CO)C(=O)c2cc(-c3ccncc3)cnc2O[C@H]1CN(C)Cc1ccc(F)cc1,44*,x,x,x,x
NC(=O)c1nsc(C(=O)N(Cc2cccnc2)C(C(=O)NCc2ccc(F)cc2)c2ccc(O)cc2)c1N (stereo not given),0,0,51*,1,16
CCOC(=O)c1cnc(Nc2nc3ccccc3o2)nc1CSc1nnc(C)s1,7,0,9,-1,60*
CN(C)CCCNC(=O)[C@H]1[C@H](CO)[C@H]2Cn3c(ccc(C4=CCCC4)c3=O)[C@@H]1N2Cc1cocn1,10,x,x,x,x
COc1ccc(C(=O)Nc2c(Cl)cc(Cl)cc2C(=O)N2CCOCC2)cc1,-3,0,65*,2,-17
COc1ccc(/C=C2\CC/C(=C\c3ccc(OC)c(OC)c3)C2=O)cc1OC,20,0,-3,u,-8
CCOc1cc(NC(=O)c2ccco2)c(OCC)cc1NC(=O)c1cc(OC)c(OC)c(OC)c1,-1,0,u,-3,15
Cc1nn(CCCC(=O)N2CCc3ccccc3C2)c(=O)c2cc3sccc3n12,-1,0,85*,3,8
COc1ccc(Cl)cc1S(=O)(=O)N1CCCC1=O,-7,1,-2,1,-3
O=C1C=CC(=O)c2c(O)c(N3CCN(CCOCCO)CC3)c(Br)c(O)c21,17,0,72*,-21,-14
O=C1/C(=N\S(=O)(=O)c2cccs2)C([n+]2ccc(CCCc3ccccc3)cc2)=C([O-])c2ccccc21,x,1,1,7,-10
c1ccc(-c2csc3ncnc(NCCCN4CCOCC4)c23)cc1,x,0,-11,-2,-9
O=C(CN1CCOCC1)N[C@@H]1CC[C@@H](CCn2cc(C3CC3)nn2)O[C@H]1CO,5,x,x,x,x
SMILES,ARNT TACC3 PPI,aDG glyco up,Vif imaging,Glyco luc inh,Cardio protect
Cc1ccc(NC(=O)CSC(C)C(=O)OCC(=O)N2CCN(C(=O)c3ccco3)CC2)cc1 (stereo not given),1,0,61*,-1,3
COCC(=O)Nc1ccc2c(c1)[C@H]1C[C@H](CC(=O)NCc3ccc(-c4ccccc4)cc3)O[C@H](CO)[C@H]1O2,5,x,x,x,x
CCC(=O)Nc1ccc2c(c1)C(=O)N(C)[C@H]1CC[C@@H](CC(=O)NC3CCCC3)O[C@@H]1CO2,-5,x,x,x,x
Cc1ccc2c(c1)[C@H]1[C@H](CO2)[C@H](c2ccccc2)[C@]2(C)C(=O)Nc3ccc(Cl)cc3C(=O)N12,-1,0,-2,13,-5
Cc1cccc(C(=O)Nc2cccc(C(=O)N/N=C/c3ccccn3)c2)c1,71*,0,-4,4,19
C[C@]12CC[C@@H]3c4cc(O)c(O)cc4CC[C@H]3[C@@H]1CC[C@@H]2O,2,0,5,3,108*
COc1ccc(NC(=O)COc2ccc(/C=N/NC(=O)c3cccnc3)cc2OC)cc1,x,0,3,1,39
CCCCCc1ccc(-c2cn(CN3C(=O)c4ccccc4C3=O)nn2)cc1,-46,0,65*,4,-8
Cc1noc(C)c1NC(=O)Nc1ccc2c(c1)C(=O)N([C@@H](C)CO)C[C@@H](C)[C@@H](CN(C)C(=O)Nc1ccc(F)cc1)O2,-2,x,x,x,x
CN(C)c1ccc(C=c2c3ccccc3n3c2c2ccccc2[n+]3C)cc1,11,5,-9,-4,-16
COC(=O)c1c(C)[nH]c(C(=O)COc2ccc3ccc(=O)oc3c2)c1C,6,0,u,1,81*
C[C@H]1CCCCO[C@H](CN(C)C(=O)Cc2ccccc2)[C@@H](C)CN([C@@H](C)CO)C(=O)c2cc(NC(=O)CCC(F)(F)F)ccc2O1,-4,x,x,x,x
CCOC(=O)C1CCN(C(=O)c2ccc(C)o2)CC1,-3,0,-1,-1,4
COc1ccc(S(=O)(=O)N(C)C[C@H]2OCCCC[C@@H](C)Oc3ccc(N(C)C)cc3C(=O)N([C@@H](C)CO)C[C@@H]2C)cc1,16,x,x,x,x
O=C(CSc1nc2ccccc2c(=O)[nH]1)c1ccc(O)cc1O,-18,-1,-1,-3,67*
O=C(C[C@@H]1CC[C@@H](NC(=O)C2CCOCC2)[C@@H](CO)O1)Nc1nccs1,-1,x,x,x,x
Nc1c(C(=O)NC2CCCC2)c2nc3ccccc3nc2n1N,-2,0,-1,3,62*
COc1ccc2nc3cc(Cl)ccc3c(Nc3cc(C(C)C)c(O)cc3C)c2c1,-17,-1,-10,-9,-22
O=C(NC(=S)NNC(=O)c1cnccn1)c1ccc(Cl)cc1,54*,0,4,-10,36
C/C(=N\NC(=O)c1ccc([N+](=O)[O-])cc1)c1cc2ccccc2oc1=O,x,0,0,5,27
C[C@@H]1CCCCO[C@@H](CN(C)CC2CCCCC2)[C@H](C)CN([C@@H](C)CO)C(=O)c2cc(NS(=O)(=O)c3ccccc3)ccc2O1,1,x,x,x,x
